This is part of a sample that, as a whole, favours compounds with a hit. Of some 83,000 tested, about 20% had one in any assay.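 Single-dose data. Exposure time 48 hours. Values below 10 considered active.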 Unmarked numbers belong to inactive results. Calls of active or inactive are those of the source.

Experiment in all cases: NCI-60 one-dose screen, 48 h (100 = growth as untreated, 0 = no growth, -100 = all killed)
Conditions in all cases: 10 µM unless noted

Assay [1] concerns SK-MEL-2 melanoma.
Assay [2] concerns EKVX NSCLC.
Assay [3] has as its system SN12C renal.
In assay [4] the test system is UO-31 renal.
Assay [5] relates to TK-10 renal.
The test system of assay [6] is ACHN renal.
Assay [7] has as its system CAKI-1 renal.
Assay [8] relates to A498 renal.
Assay [9] relates to CCRF-CEM leukemia.
Assay [10] relates to MOLT-4 leukemia.
In assay [11] the test system is SR leukemia.
In assay [12] the test system is RPMI-8226 leukemia.
For assay [13], the system named is OVCAR-8 ovarian.
For assay [14], the system named is OVCAR-5 ovarian.
The test system of assay [15] is SK-OV-3 ovarian.
The test system of assay [16] is IGROV1 ovarian.
Assay [17] concerns OVCAR-3 ovarian.
The test system of assay [18] is HS 578T breast.
The subject of assay [19] is NCI/ADR-RES ovarian.

`O=c1[nH]cnc2c1ccn2C1OC(CO)C(O)C1O` (stereo not drawn): the growth in [1] was 21.2%; in assay [2] it was 79%; in [3], 63.1%; in assay [4], 37.9%; in [5] it was 52.7%; in [6], 27.8%. Besides, the growth was 37.2% in assay [7]; 57.5% in [8]; 64.1% in assay [9]; 53.6% in assay [10]; 58.1% in [11]; 58% in assay [12]. The growth in [13] was 31.4%; in assay [14], 76.6%; in assay [15] it was 39.3%; in assay [16], 48.7%; in [17], 64.7%; in assay [18], 74.6%. Also, in assay [19], the growth is 31.1%.

`O=C(Nc1ccc(Oc2ccc(F)cc2)c(Cl)c1)c1cnccn1`: the growth in [1] is 53.6%; in assay [2], 78%; in [3] it was 69.8%; in [4] it was 65%; in assay [5] it was 85.8%; in assay [6], 94.1%. For the same molecule, the growth in [7] is 49.7%; in [8], 67.7%; in [9], 64.1%; in assay [10] it was 45.1%; in assay [11] it was 49.3%; in [12] it was 80.4%. Also, the growth in assay [13] was 71.4%; in assay [14] it was 81.1%; in assay [15], 100%; in [16], 62.6%; in assay [17], 43.6%; in [18], 62.4%. In assay [19], the growth was 40.8%.

For the molecule `CCCCC(CCCCCC(CCCC)C1NC(C)Cc2cc(OC)c(OC)cc21)C1NC(C)Cc2cc(OC)c(OC)cc21` (stereo not drawn), the growth was -81.9% (active) in [1]; -61.2% (active) in assay [2]; -21.3% (active) in assay [3]; -83.5% (active) in [4]; -94.5% (active) in assay [5]; -100% (active) in assay [6]. Also, the growth in [7] was -63.9% (active); in assay [8], -12.3% (active); in [9], -43.3% (active); in assay [10] it was -63% (active); in assay [11], -79.2% (active); in assay [12] it was -48.3% (active). For the same molecule, the growth in [13] was -74.3% (active); in assay [14] it was -96.4% (active); in assay [15], -87.3% (active); in assay [16] it was -34.8% (active); in [17], -94.2% (active); in [18], -38.6% (active). The growth in assay [19] is -88.3% (active).

On to `Cc1cnc([C@]23CC[C@@H](C)[C@H](C)[C@H]2C2=CC[C@@H]4[C@@]5(C)Cc6c([nH]c7ccccc67)C(C)(C)[C@@H]5CC[C@@]4(C)[C@]2(C)CC3)o1`, for which the growth is 77.4% [100 µM] in [1]; 74% [100 µM] in assay [2]; 36.7% [100 µM] in assay [3]; 39% [100 µM] in assay [4]; 64.2% [100 µM] in assay [5]; 42.7% [100 µM] in [6]. The growth in assay [7] was 49.7% [100 µM]; in assay [8], 91.9% [100 µM]; in [9] it was 64% [100 µM]; in assay [10], 50.5% [100 µM]; in assay [11] it was 121% [100 µM]; in assay [12], 26.6% [100 µM]. Moreover, the growth was 39.3% [100 µM] in [13]; 59.7% [100 µM] in [14]; 73.9% [100 µM] in assay [15]; 25.9% [100 µM] in assay [16]; 83.8% [100 µM] in [17]; 70.2% [100 µM] in [18]. Besides, the growth in [19] is 68.3% [100 µM].

For the molecule `CC1(C(=O)O)CCC(N)(C(=O)O)C1(C)C` (stereo not drawn), the growth was 110% in assay [1]; 112% in assay [2]; 107% in assay [3]; 86.5% in [4]; 101% in assay [5]; 116% in assay [6]. Further, the growth in assay [7] is 114%; in [8] it was 87.7%; in assay [9] it was 89.7%; in assay [10] it was 100%; in [11], 105%; in [12], 91.9%. Moreover, the growth in assay [13] is 111%; in assay [14] it was 115%; in assay [15], 97%; in assay [16], 108%; in assay [17], 102%; in [18] it was 127%. Further, the growth in assay [19] is 118%.

On to `[2H]C1([2H])CCN(C(=O)C2CC2)c2cc(NS(=O)(=O)c3ccc(-c4cccc(C(N)=O)c4)cc3)ccc21`, for which the growth in assay [1] is 7.75% (active); in [2], 72.7%; in assay [3], 43.7%; in assay [4], 77.8%; in assay [5], 64.2%; in assay [6], 73.5%. Also, the growth was 72.3% in [7]; -0.663% (active) in assay [8]; 30.7% in [9]; 44.3% in [10]; 38.1% in assay [11]; 37.1% in assay [12]. Besides, the growth is 53.9% in assay [13]; 60.6% in assay [14]; 26.1% in assay [15]; 32.4% in assay [16]; 12.4% in assay [17]; 18.7% in assay [18]. The growth in [19] was 95%.

In the case of `CC[C@]12C=CCN3CC[C@@]4(c5ccc(OC)cc5N(C)[C@H]4[C@@](O)(C(=O)OC)[C@@H]1OC(=O)CCC(=O)O[C@H]1CC[C@H]4[C@@H]5CCC6=CC(=O)CC[C@@H]6[C@H]5CC[C@]14C)[C@@H]32`, the growth in [1] was -79.8% [100 µM] (active); in [2] it was 16.1% [100 µM]; in assay [3] it was 7.65% [100 µM] (active); in assay [4], -7.86% [100 µM] (active); in assay [5] it was 12.4% [100 µM]; in assay [6] it was -0.641% [100 µM] (active). The growth is 6.42% [100 µM] (active) in assay [7]; -15.8% [100 µM] (active) in assay [8]; 5.61% [100 µM] (active) in assay [9]; -6.15% [100 µM] (active) in assay [10]; 10.5% [100 µM] in assay [11]; -22.1% [100 µM] (active) in [12]. Moreover, the growth is 26.4% [100 µM] in assay [13]; 23.7% [100 µM] in assay [14]; 13.2% [100 µM] in [15]; -46.3% [100 µM] (active) in assay [16]; 8.48% [100 µM] (active) in assay [17]; 4.75% [100 µM] (active) in [18]. Moreover, the growth in [19] was 10.8% [100 µM].
